Drawing on PubChem BioAssay (EPA / NIEHS), this text covers outcome and AC50 for three molecules.

For experiment [1], the target named is Bile acid receptor (Homo sapiens) (UniProt Q96RI1). Briefly: ATG_IR1_CIS: Attagene CIS-FACTORIAL HepG2 Assay for human Nuclear Receptor Subfamily 1 Group H Member 4 (NR1H4), IR1 submotif (AID 2282946). Particulars: IR1 reporter transcription, actives raise or lower the signal. The procedure, abridged:
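HepG2 cells transiently transfected with multiplexed cis-element reporter units read endogenous transcription factor activity. After 24 h compound exposure, reporter mRNA was quantified by RT-PCR, fluorescent labelling, HpaI digestion and capillary electrophoresis; bidirectional fitting versus DMSO baseline.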

Experiment [2] can be described thus: ATG_GRE_CIS: Attagene CIS-FACTORIAL HepG2 Assay for human Glucocorticoid Response Elements (GRE) (AID 2282947). Particulars: HepG2 GRE cis-reporter, Attagene multiplex mRNA; actives raise or lower the signal. The procedure, abridged:
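Reporter transcripts read by RT-PCR with capillary electrophoresis fluorescence after a 24 h chemical exposure of HepG2 cells transiently transfected with multiple cis-element reporter units. Gain or loss fitted against DMSO.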

Experiment [3] in a line: ATG_ISRE_CIS: Attagene CIS-FACTORIAL HepG2 Assay for human Interferon Regulatory Factor 1 (IRF1) binding to an Interferon-Stimulated Response Element (ISRE) (AID 2282948). The conditions noted are these: HepG2 ISRE cis-reporter (Attagene), mRNA transcription readout; actives raise or lower the signal. Summed up: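 Endogenous transcription factor activity read as reporter transcript abundance via RT-PCR and capillary electrophoresis. HepG2 cells transiently transfected, 24 h chemical exposure. Gain or loss fitted against DMSO baseline.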

A short description of experiment [4]: ATG_M_32_CIS: Attagene CIS-FACTORIAL HepG2 Assay for M32 Transcription Factor (Internal Marker) (AID 2282949).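 Further: background control marker of the multiplexed CIS panel rather than a real target.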 Particulars: HepG2 Attagene cis-factorial M32 reporter, mRNA; actives raise or lower the signal. The procedure, abridged:
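HepG2 human liver cells transiently transfected with cis-promoter-driven multiple reporter transcription units, dosed 24 h. Reporter mRNA quantified by RT-PCR, FAM-labelled primer extension, HpaI digest and capillary electrophoresis; bidirectional fit versus DMSO baseline.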

Experiment [5] is described as follows: ATG_M_06_CIS: Attagene CIS-FACTORIAL HepG2 Assay for M06 Transcription Factor (Internal Marker) (AID 2282950). Particulars: HepG2 Attagene CIS-FACTORIAL M06 internal marker reporter; actives raise or lower the signal. Summed up: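 Measured 24 h post-dosing in transiently transfected HepG2 cells, this internal-marker endpoint reports reporter mRNA via RT-PCR with fluorescent primer extension and capillary electrophoresis. DMSO served as negative control and baseline for bidirectional fitting.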

The target in experiment [6] is Hypoxia-inducible factor 1-alpha (Homo sapiens) (UniProt Q16665). The experiment in a line: ATG_HIF1a_CIS: Attagene CIS-FACTORIAL HepG2 Assay for human Hypoxia Inducible Factor 1 (HIF1A) (AID 2282951). The conditions noted are these: HepG2 Attagene cis-factorial HIF1a reporter transcription; actives raise or lower the signal. Summed up: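 Dosed 24 h, transfected HepG2 cells yielded total RNA whose reporter transcripts were RT-PCR-amplified and sized by capillary electrophoresis using fluorescent labelling; DMSO defined baseline, with gain and loss of signal both fitted.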

The target of experiment [7] is Hepatocyte nuclear factor 6 (Homo sapiens) (UniProt Q9UBC0). The experiment in a line: ATG_HNF6_CIS: Attagene CIS-FACTORIAL HepG2 Assay for human Hepatocyte Nuclear Factor 6 (HNF6) (AID 2282952). Particulars: HepG2 Attagene cis-factorial HNF6 reporter transcription; actives raise or lower the signal. The procedure, abridged: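 Endogenous transcription factor activity in human HepG2 liver cells was captured through cis-regulated reporter constructs. After 24 h treatment, reporter mRNA was measured by RT-PCR with capillary electrophoresis, and activity was fitted in both directions relative to DMSO.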

Experiment [8] has as its target Heat shock factor protein 1 (Homo sapiens) (UniProt Q00613). The experiment in a line: ATG_HSE_CIS: Attagene CIS-FACTORIAL HepG2 Assay for human Heat Shock Transcription Factor 1 (HSE) (AID 2282953). The conditions noted are these: HepG2 HSE cis-reporter, Attagene RNA transcription; actives raise or lower the signal. Summed up:
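Reporter mRNA induction in HepG2 is measured 24 h after dosing, using transiently transfected multiplexed cis-regulated reporter units. Signal comes from capillary electrophoresis of labelled RT-PCR products, with DMSO as negative control.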

Experiment [9] in a line: ATG_MRE_CIS: Attagene CIS-FACTORIAL HepG2 Assay for human Metal Responsive Element (MRE) (AID 2282954). Particulars: HepG2 MRE cis-reporter transcription, Attagene multiplex; actives raise or lower the signal. The procedure, abridged:
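Endogenous MRE-dependent transcription read as reporter mRNA in transiently transfected human HepG2 cells at 24 h. RNA reverse-transcribed, PCR-amplified, labelled and resolved by capillary electrophoresis; gain or loss relative to DMSO.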

Experiment [10] in a line: ATG_PBREM_CIS: Attagene CIS-FACTORIAL HepG2 Assay for human Phenobarbital-responsive Enhancer Module (PBREM) (AID 2282955). The conditions noted are these: HepG2 PBREM cis-reporter, Attagene multiplexed transcription; actives raise or lower the signal. Summed up:
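Transfected liver-derived HepG2 cells exposed 24 h; PBREM reporter transcript quantified via RT-PCR and capillary electrophoresis, with activity in either direction referenced to DMSO.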

Experiment [11] addresses Paired box protein Pax-6 (Homo sapiens) (UniProt P26367). Briefly: ATG_Pax6_CIS: Attagene CIS-FACTORIAL HepG2 Assay for human Paired Box 6 (PAX6) (AID 2282956). Particulars: HepG2 CIS-FACTORIAL PAX6 reporter transcription, RNA readout; actives raise or lower the signal. Summed up:
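Read-out is reporter transcript level, measured by RT-PCR with fluorescent primer extension and capillary electrophoresis after 24 h dosing of transfected HepG2 cells. Activity in either direction fitted relative to DMSO control.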

Experiment [12] in a line: ATG_PXRE_CIS: Attagene CIS-FACTORIAL HepG2 Assay for human Pregnane X Receptor Element (PXRE) (AID 2282957). The conditions noted are these: HepG2 Attagene CIS-FACTORIAL PXRE reporter, mRNA; actives raise or lower the signal. Summed up:
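Endogenous transcription factor activity in HepG2 was gauged through induction of reporter mRNA driven by a cis-regulating promoter element, sampled 24 h post-treatment. Activity was fitted in both directions against DMSO negative control.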

Experiment [13] is described as follows: ATG_PPRE_CIS: Attagene CIS-FACTORIAL HepG2 Assay for human Peroxisome Proliferator-activated Response Element (PPRE) (AID 2282958). Particulars: HepG2 PPRE cis-element reporter, Attagene transcription factor profiling; actives raise or lower the signal. Summed up: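 Measured endpoint: PPRE-controlled reporter mRNA, detected by RT-PCR and capillary electrophoresis fluorescence, from transiently transfected HepG2 cells 24 h after dosing. Curves fitted in both directions using DMSO baseline.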

Experiment [14] in a line: ATG_Sox_CIS: Attagene CIS-FACTORIAL HepG2 Assay for human SRY-box transcription factor (SOX) (AID 2282960). The conditions noted are these: HepG2 Attagene cis-factorial SOX reporter, mRNA; actives raise or lower the signal. Summed up: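 Gain- or loss-of-signal endpoint, fitted bidirectionally with DMSO as negative control. Based on reporter mRNA from transfected HepG2 cells harvested 24 h post-treatment and quantified via RT-PCR and capillary electrophoresis.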

Experiment [15] addresses Transcription factor Sp1 (Homo sapiens) (UniProt P08047). The experiment in a line: ATG_Sp1_CIS: Attagene CIS-FACTORIAL HepG2 Assay for human Specificity Protein 1 (Sp1) (AID 2282961). Particulars: HepG2 Sp1 cis-reporter transcription, actives raise or lower the signal. Summed up: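 Endpoint reflects endogenous Sp1 transcriptional activity, not an exogenous fusion protein: HepG2 cells with transfected cis-regulated reporters, 24 h dosing, RT-PCR/capillary electrophoresis mRNA read-out, DMSO-normalised bidirectional fit.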

Experiment [16] can be described thus: ATG_SREBP_CIS: Attagene CIS-FACTORIAL HepG2 Assay for human Sterol Regulatory Element Binding (SREBP) (AID 2282962). The conditions noted are these: HepG2 Attagene cis-factorial SREBP reporter, mRNA; actives raise or lower the signal. The procedure, abridged:
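Endogenous SREBP activity read as cis-element-driven reporter transcript in transiently transfected HepG2, 24 h post-dosing; quantified via RT-PCR plus capillary electrophoresis of fluorescent fragments. Gain or loss of signal fitted relative to DMSO baseline.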

The target in experiment [17] is Signal transducer and activator of transcription 3 (Homo sapiens) (UniProt P40763). The experiment in a line: ATG_STAT3_CIS: Attagene CIS-FACTORIAL HepG2 Assay for human Signal Transducer and Activator of Transcription 3 (STAT3) (AID 2282963). The conditions noted are these: HepG2, Attagene cis-factorial STAT3 reporter transcription; actives raise or lower the signal. Summed up:
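Readout is reporter transcript quantified by RT-PCR and capillary electrophoresis, with 6-FAM primer extension and HpaI digestion. Total RNA is taken 24 h after dosing transiently transfected HepG2 carrying cis-regulated reporter units. Bidirectional fit against DMSO.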

Experiment [18] can be described thus: ATG_TA_CIS: Attagene CIS-FACTORIAL HepG2 Assay for human TA Basal Promoter (AID 2282964). Particulars: HepG2 Attagene CIS-factorial TA basal promoter reporter; actives raise or lower the signal. The procedure, abridged: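 Cis-factorial format in HepG2: reporters report endogenous factors, not chimeric Gal4 fusions. After 24 h treatment, reporter transcripts were measured by RT-PCR-capillary electrophoresis fluorescence, analysed bidirectionally versus DMSO.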

Experiment [19] is described as follows: ATG_RORE_CIS: Attagene CIS-FACTORIAL HepG2 Assay for human RAR-related Orphan Receptor Element (RORE) (AID 2282959). The conditions noted are these: HepG2 Attagene cis-factorial RORE reporter, mRNA; actives raise or lower the signal. Summed up:
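Transiently transfected HepG2 reporter cells were treated 24 h. Reporter transcripts were detected by RT-PCR and capillary electrophoresis, with bidirectional fitting against DMSO.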

“And” between values parts separate entries of the source, which are not always exact repeats. Equal values may be shown once. Some compounds were tested as several samples or in several runs, with calls that do not always agree. The source made the active and inactive calls. How the source made its calls: active means hit-call score of the fitted dose curve at least 0.9, where 1 is the maximum; inactive means score below 0.9.

Hypoxia-inducible factor 1-alpha (Homo sapiens), sequence (Q16665 whole entry, looked up): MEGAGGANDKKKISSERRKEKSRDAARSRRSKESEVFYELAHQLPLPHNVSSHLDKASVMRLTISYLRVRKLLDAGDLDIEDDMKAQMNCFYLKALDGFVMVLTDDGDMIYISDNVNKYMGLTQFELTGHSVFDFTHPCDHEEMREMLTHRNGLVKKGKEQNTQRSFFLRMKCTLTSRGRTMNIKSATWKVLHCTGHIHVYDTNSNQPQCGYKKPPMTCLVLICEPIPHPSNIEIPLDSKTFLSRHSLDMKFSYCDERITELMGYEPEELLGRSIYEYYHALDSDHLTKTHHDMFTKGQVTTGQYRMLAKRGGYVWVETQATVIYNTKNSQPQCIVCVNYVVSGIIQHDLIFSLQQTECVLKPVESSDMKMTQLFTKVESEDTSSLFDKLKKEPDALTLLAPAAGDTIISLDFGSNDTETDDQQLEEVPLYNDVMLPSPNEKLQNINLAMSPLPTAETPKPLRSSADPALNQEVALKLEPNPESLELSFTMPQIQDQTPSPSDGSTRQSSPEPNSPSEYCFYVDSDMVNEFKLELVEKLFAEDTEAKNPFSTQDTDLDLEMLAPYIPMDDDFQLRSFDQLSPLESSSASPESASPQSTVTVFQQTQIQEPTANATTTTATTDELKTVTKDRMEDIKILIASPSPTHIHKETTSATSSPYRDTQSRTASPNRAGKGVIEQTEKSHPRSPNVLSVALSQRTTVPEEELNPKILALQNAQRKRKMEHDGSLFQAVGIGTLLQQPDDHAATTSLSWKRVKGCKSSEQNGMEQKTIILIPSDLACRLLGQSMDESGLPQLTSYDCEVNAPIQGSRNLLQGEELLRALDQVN
Transcription factor Sp1 (Homo sapiens), sequence (P08047 whole entry, looked up, the tested form may be a part): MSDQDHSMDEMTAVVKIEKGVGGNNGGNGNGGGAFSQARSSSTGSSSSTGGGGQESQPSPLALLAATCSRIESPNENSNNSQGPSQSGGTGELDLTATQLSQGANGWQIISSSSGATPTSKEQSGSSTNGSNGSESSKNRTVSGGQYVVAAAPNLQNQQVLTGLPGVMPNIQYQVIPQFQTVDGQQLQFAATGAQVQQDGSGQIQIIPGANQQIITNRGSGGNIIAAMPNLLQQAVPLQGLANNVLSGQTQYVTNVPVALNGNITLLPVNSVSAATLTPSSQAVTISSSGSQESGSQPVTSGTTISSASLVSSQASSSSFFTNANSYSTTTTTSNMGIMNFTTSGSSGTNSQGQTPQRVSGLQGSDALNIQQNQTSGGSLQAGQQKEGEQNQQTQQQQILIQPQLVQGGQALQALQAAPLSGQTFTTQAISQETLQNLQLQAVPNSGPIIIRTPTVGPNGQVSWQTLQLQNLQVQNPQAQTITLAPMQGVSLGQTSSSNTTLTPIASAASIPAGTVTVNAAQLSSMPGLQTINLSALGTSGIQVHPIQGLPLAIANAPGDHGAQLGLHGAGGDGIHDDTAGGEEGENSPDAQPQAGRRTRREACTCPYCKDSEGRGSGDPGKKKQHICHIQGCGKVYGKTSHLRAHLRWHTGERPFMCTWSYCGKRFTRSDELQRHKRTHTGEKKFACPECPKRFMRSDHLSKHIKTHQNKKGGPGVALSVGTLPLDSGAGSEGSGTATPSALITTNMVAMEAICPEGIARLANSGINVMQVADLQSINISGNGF
Hepatocyte nuclear factor 6 (Homo sapiens), sequence (Q9UBC0 whole entry, looked up): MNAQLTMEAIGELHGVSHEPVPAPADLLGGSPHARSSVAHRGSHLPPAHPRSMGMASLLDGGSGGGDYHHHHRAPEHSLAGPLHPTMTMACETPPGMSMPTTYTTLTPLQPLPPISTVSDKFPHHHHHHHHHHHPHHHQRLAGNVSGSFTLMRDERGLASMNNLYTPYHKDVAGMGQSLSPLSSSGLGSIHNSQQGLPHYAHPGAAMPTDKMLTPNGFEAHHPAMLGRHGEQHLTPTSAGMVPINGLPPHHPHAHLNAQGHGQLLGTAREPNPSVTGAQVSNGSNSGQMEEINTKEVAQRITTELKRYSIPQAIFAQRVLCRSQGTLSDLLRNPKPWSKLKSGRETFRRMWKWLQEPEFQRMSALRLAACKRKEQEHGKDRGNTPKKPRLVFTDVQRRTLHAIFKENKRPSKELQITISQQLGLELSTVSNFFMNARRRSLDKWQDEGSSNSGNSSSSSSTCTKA
Signal transducer and activator of transcription 3 (Homo sapiens), sequence (P40763 whole entry, looked up): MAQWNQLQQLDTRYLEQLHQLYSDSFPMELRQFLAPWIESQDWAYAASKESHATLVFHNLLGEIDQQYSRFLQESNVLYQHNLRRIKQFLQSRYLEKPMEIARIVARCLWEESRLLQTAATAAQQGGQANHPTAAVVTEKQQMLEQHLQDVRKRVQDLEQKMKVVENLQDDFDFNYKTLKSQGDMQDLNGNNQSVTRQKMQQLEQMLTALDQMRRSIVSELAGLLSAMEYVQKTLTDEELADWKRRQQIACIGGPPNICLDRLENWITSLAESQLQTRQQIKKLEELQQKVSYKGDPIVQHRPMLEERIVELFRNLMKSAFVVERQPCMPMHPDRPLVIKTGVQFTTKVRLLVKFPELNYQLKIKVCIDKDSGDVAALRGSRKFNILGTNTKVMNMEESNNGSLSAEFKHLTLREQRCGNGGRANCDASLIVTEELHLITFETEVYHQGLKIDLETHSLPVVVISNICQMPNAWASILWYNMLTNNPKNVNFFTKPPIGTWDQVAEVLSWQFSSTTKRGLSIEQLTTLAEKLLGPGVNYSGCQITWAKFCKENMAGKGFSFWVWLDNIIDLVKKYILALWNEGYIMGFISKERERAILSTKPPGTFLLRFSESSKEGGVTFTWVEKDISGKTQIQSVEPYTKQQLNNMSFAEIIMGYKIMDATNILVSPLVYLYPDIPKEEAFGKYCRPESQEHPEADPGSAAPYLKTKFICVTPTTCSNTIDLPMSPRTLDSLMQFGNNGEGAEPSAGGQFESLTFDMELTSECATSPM
Paired box protein Pax-6 (Homo sapiens), sequence (P26367 whole entry, looked up): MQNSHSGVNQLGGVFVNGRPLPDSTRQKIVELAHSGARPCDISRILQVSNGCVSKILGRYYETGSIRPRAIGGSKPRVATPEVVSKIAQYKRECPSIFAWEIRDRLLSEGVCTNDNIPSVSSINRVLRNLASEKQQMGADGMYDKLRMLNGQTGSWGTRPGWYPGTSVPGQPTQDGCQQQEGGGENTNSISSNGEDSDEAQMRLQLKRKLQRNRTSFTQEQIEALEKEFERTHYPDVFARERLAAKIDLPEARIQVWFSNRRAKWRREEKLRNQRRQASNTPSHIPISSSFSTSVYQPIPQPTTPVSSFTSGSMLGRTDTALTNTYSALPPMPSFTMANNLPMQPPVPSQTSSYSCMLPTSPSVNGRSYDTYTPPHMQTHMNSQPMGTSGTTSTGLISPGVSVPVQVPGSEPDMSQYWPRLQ
Heat shock factor protein 1 (Homo sapiens), sequence (Q00613 whole entry, looked up): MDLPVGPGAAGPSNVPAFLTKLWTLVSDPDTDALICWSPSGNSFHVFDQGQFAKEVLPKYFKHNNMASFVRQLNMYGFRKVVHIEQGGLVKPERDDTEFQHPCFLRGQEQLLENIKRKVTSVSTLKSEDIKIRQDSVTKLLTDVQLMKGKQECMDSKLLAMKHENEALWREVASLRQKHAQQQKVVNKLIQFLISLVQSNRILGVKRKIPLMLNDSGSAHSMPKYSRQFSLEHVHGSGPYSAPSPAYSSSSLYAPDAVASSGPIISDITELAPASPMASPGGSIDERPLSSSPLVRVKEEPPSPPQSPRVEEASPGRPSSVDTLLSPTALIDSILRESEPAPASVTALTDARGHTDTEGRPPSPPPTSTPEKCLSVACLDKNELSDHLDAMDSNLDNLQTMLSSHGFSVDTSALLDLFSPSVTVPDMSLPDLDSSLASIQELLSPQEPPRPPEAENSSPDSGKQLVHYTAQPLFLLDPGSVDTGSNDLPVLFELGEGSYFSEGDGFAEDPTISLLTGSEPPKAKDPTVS
Bile acid receptor (Homo sapiens), sequence (Q96RI1 whole entry, looked up): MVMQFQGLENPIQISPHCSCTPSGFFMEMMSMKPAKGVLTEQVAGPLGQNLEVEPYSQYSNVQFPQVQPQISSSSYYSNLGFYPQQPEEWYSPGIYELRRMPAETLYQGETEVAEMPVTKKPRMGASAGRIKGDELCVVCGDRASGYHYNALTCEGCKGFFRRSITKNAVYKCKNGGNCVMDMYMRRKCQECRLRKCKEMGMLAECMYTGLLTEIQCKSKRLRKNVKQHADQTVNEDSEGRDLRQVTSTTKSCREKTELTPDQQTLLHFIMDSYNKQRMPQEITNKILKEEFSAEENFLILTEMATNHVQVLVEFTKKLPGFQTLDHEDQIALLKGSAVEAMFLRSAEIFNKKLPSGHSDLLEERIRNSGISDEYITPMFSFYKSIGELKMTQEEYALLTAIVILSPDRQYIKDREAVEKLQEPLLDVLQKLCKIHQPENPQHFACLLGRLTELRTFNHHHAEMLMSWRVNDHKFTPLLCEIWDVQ

One may read the AC50 as the concentration at which the activity in the assay is half-maximal. In the case of `CCOC(=O)[C@H](C)Oc1ccc(Oc2nc3ccc(Cl)cc3o2)cc1`, the call in [1], in experiment [2], in experiment [3], in experiment [4], in experiment [5] and in [6] was inactive. Moreover, the molecule was called inactive in experiment [7], in [8], in [9], in experiment [10], in experiment [11] and in experiment [12]. The molecule was called inactive in experiment [14], in experiment [15], in [16], in experiment [17] and in [18]. In experiment [13], the AC50 is 50 µM (active).

On to `CC(C)(c1ccc(O)cc1)c1ccc(O)cc1`, for which the half-maximal activity concentration (AC50) in experiment [3] is 142 µM (active) [middle of 5 runs]; in experiment [6], 179 µM (active); in experiment [7], 45.7 µM (active); in experiment [8], 153 µM (active) [middle of 6 runs]; in experiment [11] it was 105 µM (active) [middle of 4 runs]; in [13], 28.6 µM (active) and 38.9 µM (active) and 15 µM (active). Moreover, the AC50 in [15] was 60 µM (active); in experiment [17] it was 33.4 µM (active); in experiment [18], 140 µM (active) [middle of 4 runs]. The molecule was called inactive in experiment [3], in experiment [4], in experiment [5], in [6], in experiment [7] and in [8]. For the same molecule, the outcome in [9], in experiment [10], in experiment [11], in experiment [12], in experiment [13] and in experiment [14] was inactive. The call in experiment [15], in [16], in experiment [17] and in experiment [18] was inactive.

For the molecule `CCOC(=O)NCCOc1ccc(Oc2ccccc2)cc1`, the AC50 in experiment [1] is 88.9 µM (active); in experiment [6] it was 86 µM (active); in experiment [8], 78.1 µM (active); in experiment [9], 66.2 µM (active); in [10], 50 µM (active); in [12], 10 µM (active). Besides, the results for the AC50 in experiment [13] and in experiment [19] were 8.06 µM (active) and 13.3 µM (active), respectively. The outcome in [3], in [4], in [5], in [7], in [11] and in experiment [14] was inactive. Besides, the result in experiment [15], in [16], in experiment [17] and in experiment [18] was inactive.
